Screens from PubChem.
DT40 TDP1 no CPT – qHTS for Inhibitors of human tyrosyl-DNA phosphodiesterase 1 (TDP1): qHTS in cells in absence of CPT | Potency, µM (titrated, usually from 46.2 µM), for the others: at the top dose activity change, negative = growth inhibition, actives largely listed as inhibitors | DT40 Tdp1-/- hTDP1 cells, no CPT, ATP luminescence, 48 h | 420,000 compounds, 15% hits | AID 686978, 2013; further: potency means the concentration at half of the fitted maximal effect; nearly all actives have a fitted effect of over 55% in size
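Compound effects on proliferation are scored in DT40 Tdp1-/-;hTDP1 cells in the absence of CPT. ATP levels (CellTiter-Glo luminescence) are recorded after a ≥48 hr, 37 °C incubation.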
IL1B secr inh – qHTS for Inhibitors of Inflammasome Signaling: IL-1-beta AlphaLISA Primary Screen | 360,000 compounds, 4.7% hits | AID 743279, 2014 | activity change, % at 57.5 µM | THP-1 LPS/ATP IL-1B secretion, AlphaLISA, 16 h; stronger effect = lower value; in the data active means activity change below about -50%; inconclusive means mostly about -30% to -49%
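THP-1 cells pretreated 1 hr with compounds (up to 57.5 uM final), then stimulated with LPS (250 ng/mL final) plus ATP (1.25 mM final); secreted IL-1B measured by AlphaLISA after 16 hr, decreased signal indicating inhibition.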
HT1080 IDH1KD tx – qHTS for induction of synthetic lethality in tumor cells producing 2HG: qHTS for the HT-1080-IDH1KD cell line; HT-1080 IDH1 knockdown viability, ATP luminescence, 48 h; Potency, µM (doses to about 46.1 µM), for the others: at the top dose activity, negative = toxicity, actives largely listed as cytotoxic; 360,000 compounds, 2% hits; AID 686971, 2013;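 further: potency means the concentration at half of the fitted maximal effect; 0% = DMSO wells and -100% = cell-free medium wells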
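Luminescent ATP read-out (CellTiter-Glo, 10 min at room temperature) after 48 h compound exposure at 37 °C gave viability of IDH1-knockdown HT-1080 cells. Activity was normalised to DMSO and cell-free wells, then fitted as concentration-response curves.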
TDP1 cell CPT – qHTS for Inhibitors of human tyrosyl-DNA phosphodiesterase 1 (TDP1): qHTS in cells in presence of CPT; chicken DT40 Tdp1-/-;hTDP1 cells + 20 nM CPT, ATP luminescence, 48 h; Potency, µM (titrated, usually from 46.2 µM), for the others: at the top dose activity change, negative = growth inhibition, most hits filed as inhibitors; 420,000 compounds, 12% hits; further: potency means the concentration at half of the fitted maximal effect; nearly all actives have a fitted effect of over 55% in size
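Chicken DT40 Tdp1-/- cells complemented with human TDP1, 400 cells/well, exposed to compounds plus 20 nM camptothecin for at least 48 h at 37 C; viability read as ATP content by CellTiter-Glo luminescence.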
HT1080-NT tox – qHTS for induction of synthetic lethality in tumor cells producing 2HG: qHTS for the HT-1080-NT fibrosarcoma cell line; 360,000 compounds, 1.6% hits; Potency, µM (titrated, usually from 46.1 µM), for the others: at the highest dose activity, negative = less viability, actives largely listed as cytotoxic; HT-1080-NT fibrosarcoma viability, CellTiter-Glo ATP luminescence, 48 h;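 further: NT is the 2HG producing partner of a matched IDH1 knockdown line; potency means the concentration at half of the fitted maximal effect; 0% = DMSO-treated cells and -100% = media-only wells without cells; nearly all actives have a fitted effect of over 55% in size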
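Read-out is CellTiter-Glo luminescence after 10 minutes at room temperature, following 48 hours' compound treatment of HT-1080-NT cells (750 cells/well, RPMI, 5% FBS, 37 degrees C).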
* = called active by the depositor; u = inconclusive; x = not tested or not shown; [ ] = dose if it differs, or a comment. Most compounds without a hit are left out; they make up all but 19% or so of the library. Unless noted, the call rests on the fitted dose curve; in most records, active means well fitted curve in the direction sought with a large enough effect; inconclusive means small, poorly fitted or top-dose-only effect, or another doubt; inactive means no such curve, though single readings can be large; an effect the other way counts as inactive or inconclusive. Unless noted, on the % scale 0 is the no-effect control and ±100 the full control effect.

SMILES	DT40 TDP1 no CPT	IL1B secr inh	HT1080 IDH1KD tx	TDP1 cell CPT	HT1080-NT tox
CCOC(=O)CCC(=O)Nc1cc(S(=O)(=O)N2CCOCC2)ccc1N1CCCCC1	1%	5	4%	2%	-1%[9.24 µM]
C#CCNC(=O)C[C@@H]1C[C@@]2(C(=O)OC)CC(C)(C)CC=C2N(Cc2ccco2)C1=O	19%	-21	7%	17%	8%
O=C1CC(c2ccccc2)CC(O)=C1C=NCc1ccccc1Cl (configuration not stated)	2.3µM*	37	u	2.3µM*	5.6µM*
CCOC(=O)CNC(=O)C1CCCN(c2ncccn2)C1 (configuration not stated)	-7%	-7	4%	29µM*	-7%
COc1ccc(/C=N/NS(=O)(=O)c2ccccc2)cc1OC	23µM*	7	-12%	21µM*	-10%
Cc1cc(C)c2nc(C(F)(F)F)nc(NCCCN3CCOCC3)c2c1	u	-8	16µM*	u	18µM*
O=C1[C@@H]2C(c3cccnc3)=NO[C@@H]2C(=O)N1c1ccc2ccccc2c1	18µM*	x	-1%	6.5µM*	10%
COc1ccccc1CCNC(=O)CSc1nnc2ccc(-c3ccncc3)nn12	-2%	u	0%	-3%	12%
COCCCNC(=S)NC(=O)c1ccc(C)cc1	18µM*	0	14%	0%	0%
CC[C@]12c3[nH]c4ccccc4c3CCN1C(=O)C(CC(=O)NC(C)(C)C)C[C@@H]2C(=O)N1CCN(C(=O)C2CC2)CC1 (some centres not stated)	-12%	24	7%	-6%	0%
Cc1ccc(NC(=S)NC(=O)C2CCCCC2)c(Br)c1	15µM*	46	u	u	u
NS(=O)(=O)c1ccc(NC(=O)CSc2nc3ccccc3[nH]2)cc1	-12%	-10	-1%	-5%	-1%
CCN(CC)S(=O)(=O)c1cccc(C(=O)NC2CCCCC2)c1	u	4	u	-9%	-13%
COc1cc(/C=C2/CCC/C(=C\c3cc(O)c(OC)c(Cl)c3)C2=O)cc(Cl)c1O	10µM*	-107*	21µM*	10µM*	u
CCOC(=O)c1ccc(NS(=O)(=O)c2ccc3c(c2)n(C)c(=O)n3C)cc1	18µM*	-4	-18%	21µM*	-5%
CC(C)C(=O)Nc1cc2c3c(c1)CCC(=O)N3CCC2	13%	36	3%	1%	0%
Cc1ccc(NC(=O)C2(C)CCN2C(=O)Cc2ccc(C(C)C)cc2)cc1 (configuration not stated)	23µM*	32	u	u	u
COC(=O)CCCC(=O)N1CCCC(C(=O)c2ccc(-c3ccccc3)cc2)C1 (configuration not stated)	u	9	1%	u	-1%
COC(=O)Nc1ccc(SCC(=O)c2ccccc2)cc1	-22%	-12	-9%	-28%	0%
Cc1cccc(N2CCN(C(=O)C3CCN(S(=O)(=O)c4c(C)noc4/C=C/c4ccccc4F)CC3)CC2C)c1 (configuration not stated)	6.5µM*	x	x	10µM*	x
Cc1ccc(C2=NN(C(=O)c3cccs3)C(c3ccccc3O)C2)cc1 (configuration not stated)	u	-26	12%	u	8%
CCCc1ccc(OCc2ccc(C(=O)N3CCN(c4ccccn4)CC3)o2)c(OC)c1	21µM*	-10	u	u	u
NC1=NC(=O)/C(=C\c2ccc(-c3ccc(Cl)cc3)o2)S1	18µM*	55	-27%	u	-26%
CCc1ccc(-c2cn3c(n2)sc2cc(C(=O)NCC(C)c4ccccc4)ccc23)cc1 (configuration not stated)	-15%	x	x	u	x
CN(C)c1ccc(N=Nc2ccccc2C(=O)OCC(=O)Nc2ccccc2C(F)(F)F)cc1	23µM*	-25	-5%	u	0%
C[C@@H]1CN([C@H](C)CO)C(=O)c2c(c3ccccc3n2C)-c2ccccc2CO[C@H]1CN(C)Cc1ccc(Oc2ccccc2)cc1	26µM*	-20	u	u	u
COc1ccc(CCNC(=O)Cc2cc3c(cc2[N+](=O)[O-])OCO3)cc1OC	2%	14	11%	-23%	11%
